Vaccinia Venus: inhibitors of vaccinia virus (Venus reporter). actives 0.46% (n = 330,000). Vaccinia virus Venus reporter expression, fluorescence. Potency, µM (series often up to 36.5 µM), without a hit: at the top dose activity change, negative = inhibition, actives largely listed as inhibitors; calls by dose curve; tested in A549 cells; note: potency is the fitted concentration of half-maximal effect; nearly all actives have a fitted effect of over 30% in size
FMDV inh: blocks foot and mouth disease virus. AID 1159524. FMDV antiviral cell-based qHTS. actives 1.2% (n = 410,000). Potency, µM (doses to about 57.9 µM), without a hit: at the top dose activity change, negative = inhibition, hits mostly inhibitors; calls by dose curve; tested in HEK293T cells; note: read-out not given here; potency is the fitted concentration of half-maximal effect; nearly all actives have a fitted effect of over 45% in size
Vaccinia mCherry: inhibitors of vaccinia virus infection (mCherry reporter signal); Vaccinia virus mCherry reporter infection, fluorescence; Potency, µM (highest dose often 36.5 µM), without a hit: at the highest dose activity change, negative = inhibition, usual class: inhibitors; actives 0.63% (n = 310,000); AID 720579; calls by dose curve; tested in A549 cells; note: potency is the fitted concentration of half-maximal effect; nearly all actives have a fitted effect of over 35% in size
MARV entry inh: blocks Marburg virus binding to or entry into cells; Marburg virus pseudotyped entry inhibition, cell reporter; Potency, µM (top dose mostly 37.8 µM), for the others: top-dose activity change, negative = inhibition, actives largely listed as inhibitors; actives 1.8% (n = 300,000); calls by dose curve; tested in HEK293 cells; note: potency is the fitted concentration of half-maximal effect
HCMV inh: human cytomegalovirus inhibition; activity change, negative = inhibition, % at 57.5 µM; HFF cells, HCMV-luciferase reporter, 72 h; active compounds read low; actives 4.5% (n = 410,000); in the data active = activity change below about -60%; inconclusive = no clear call, values can overlap the other calls; inactive = above about -39%
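Cell-based, HFFs, 1000 cells/well, 16 h 37C; cpds in DMSO + HCMV-luc, MOI 1 PFU/cell; 72 h 37C; OneGlo luminescence after 5 min RT; norm. to buffer vs Salinomycin 10uM.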
LASV entry inh: inhibitors of Lassa virus binding or cell entry. Potency, µM (highest dose often 37.9 µM), inactives show at the top dose activity change, negative = inhibition, hits mostly inhibitors. Lassa virus pseudotype entry inhibition, cell reporter. actives 1.2% (n = 300,000); calls by dose curve; tested in HEK293 cells; note: potency is the fitted concentration of half-maximal effect; nearly all actives have a fitted effect of over 50% in size
Active calls of the source: *; ! = not confirmed by another sample; [ ] = remark or other dose. This is a sample that favours compounds with a hit; in the whole collection about 6.5% have one here. % is set by controls: 0 for no effect and ±100 for the full control effect.

Cc1ccc(NC(=O)N2CCc3cc(S(=O)(=O)N4CCC(C)CC4)ccc32)cc1 was read as Vaccinia Venus -13%, FMDV inh -12%, Vaccinia mCherry -13%, MARV entry inh 25%[46.1 µM], HCMV inh -29 and LASV entry inh inconclusive.
Screening COc1cccc(OCC(O)CN2CCC(CN3C(=O)c4cccc5cccc(c45)C3=O)CC2)c1 (stereo not given) returned Vaccinia Venus -23%, FMDV inh inconclusive, Vaccinia mCherry -23%, MARV entry inh inconclusive, HCMV inh -65* and LASV entry inh inconclusive.
For CC(=O)Oc1ccccc1C(=O)NC(C)CCc1ccccc1 (stereo not given) the results were Vaccinia Venus -26%, FMDV inh 25µM*, Vaccinia mCherry -8%, MARV entry inh -30%, HCMV inh -9 and LASV entry inh -9%.
Screening CCc1ccc(-c2nc(CN3CCC(C(=O)NCc4ccc(F)cc4)CC3)c(C)o2)cc1 returned FMDV inh -23%, MARV entry inh 21µM*, HCMV inh -17 and LASV entry inh inconclusive.
`COc1ccc(-n2c(-c3ccc(Br)cc3)c[n+]3c2CCCCC3)cc1` gave Vaccinia Venus -17%, FMDV inh -20%, Vaccinia mCherry -11%, MARV entry inh inconclusive, HCMV inh -87* and LASV entry inh inconclusive.
Cc1nnn(C23C[C@@H]4C[C@@H](CC(C(=O)N5CCN(c6ccccc6)CC5)(C4)C2)C3)n1 was read as FMDV inh inconclusive and HCMV inh -87*.
`C/C(=N\Nc1nc(C(C)(C)C)cs1)c1ccc(O)cc1` gave FMDV inh 0% and HCMV inh -22.
For COc1ccc2[nH]cc(CCNc3ncncc3-c3cccnc3)c2c1 the results were FMDV inh -21%.
Screening COC(=O)[C@@]1(Cc2ccc(F)cc2)[C@H]2c3cc(C(=O)N(C)C)n(CCF)c3C[C@H]2CN1C(=O)c1ccccc1 returned Vaccinia Venus -12%, FMDV inh -17%, Vaccinia mCherry -13% and HCMV inh -35.
For Clc1cccc(-n2ncc3c(Nc4ccc5c(c4)OCCO5)ncnc32)c1 the results were Vaccinia Venus -8%, FMDV inh -10%, Vaccinia mCherry -25%, HCMV inh -24 and LASV entry inh inconclusive.
`Cc1ccc(Oc2nnc(-c3cccs3)c3ccccc23)cc1` gave Vaccinia Venus -10%, FMDV inh -3%, Vaccinia mCherry inactive, MARV entry inh 25%, HCMV inh -21 and LASV entry inh 15%.
`COc1ccc(C(C(=O)NC(C)(C)C)N(Cc2ccccc2)C(=O)CCC(=O)Nc2cc(C)on2)cc1` (stereo not given) gave FMDV inh 11% and HCMV inh -64*.
Screening CCN(c1cccc(C)c1)S(=O)(=O)c1ccc2c(c1)N(C(C)=O)CCS2 returned Vaccinia Venus -2%, FMDV inh -16%, Vaccinia mCherry 1%, MARV entry inh inconclusive, HCMV inh -70* and LASV entry inh inconclusive.
Screening CCC(C)[C@H](NC(=O)OC(C)(C)C)C(=O)N/N=C/C1=Cc2ccccc2OC1 (stereo not given in full) returned Vaccinia Venus -22%, FMDV inh 12%, Vaccinia mCherry -30%, MARV entry inh inconclusive, HCMV inh inconclusive and LASV entry inh inconclusive.
O=C(NCc1ccccn1)c1cnn(-c2ncc3c(n2)-c2ccccc2CC3)c1C1CC1 was read as Vaccinia Venus -9%, FMDV inh -12% and Vaccinia mCherry -14%.
`Cc1cc(C)cc(OCC(O)CN2CCC(CN3C(=O)c4cccc5cccc(c45)C3=O)CC2)c1` (stereo not given) gave Vaccinia Venus inconclusive, FMDV inh inconclusive, Vaccinia mCherry inconclusive, MARV entry inh -1% and HCMV inh -101*.
Screening NC1CCc2ccccc21 (stereo not given) returned Vaccinia Venus -5% and Vaccinia mCherry 28%.
NS(=O)(=O)c1ccc(N/N=C/c2cn(-c3ccccc3)nc2-c2ccccc2)c([N+](=O)[O-])c1 was read as FMDV inh -29% and HCMV inh -81*.
Screening CC(=O)c1ccc(N2CCN(S(=O)(=O)c3ccc(-c4cnc(C5CC5)o4)cc3)CC2)cc1 returned Vaccinia Venus inconclusive, FMDV inh 32µM*!, Vaccinia mCherry inconclusive, HCMV inh -11 and LASV entry inh 11%[46.1 µM].
